From PubChem BioAssay (NCATS) come the findings set out here.

The nature of assay [1]: qHTS Assay for Identifying Gametocytocidal Compounds (AID 743244; active = well fitted curve in the direction sought with a large enough effect; an effect the other way counts as inactive or inconclusive;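 note: % is set by controls: 0 for no effect and ±100 for the full control effect; actives lower the fluorescent signal which means gametocytes are killed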). To be noted: P. falciparum 3D7 stage III-V gametocytes, alamarBlue, 72 h; max response: stronger effect = lower value. In outline: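 Fluorescence at Ex 525/Em 598 nm, recorded 24 h after alamarBlue addition, reports residual metabolic activity of 3D7 gametocytes (stages III–V) following 72 h compound exposure at 37 °C, 5% CO2.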

Assay [2] can be described thus: qHTS profiling of the MIPE4 collection as inhibitors of Plasmodium falciparum (3D7) proliferation (AID 743344).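 Note: scaled between DMSO vehicle wells and 0.29 µM artemisinin as full inhibition.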 The following applies: P. falciparum 3D7 in erythrocytes, SYBR Green DNA fluorescence, 72 h; at 28.5 µM (top of the series) unless noted. In short, it runs like this:
(§1)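 Erythrocytes infected with P. falciparum (0.3% parasitemia, 2.5% hematocrit) incubated with compounds 72 h at 37 C, 5% CO2. Lysis with saponin/Triton buffer containing SYBR Green I, overnight at room temperature in the dark; DNA fluorescence (485/535 nm) normalised to 0.29 uM artemisinin and DMSO.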

Assay [3] is described as follows: qHTS profiling of the MIPE4 collection as inhibitors of Plasmodium falciparum (DD2) proliferation (Rep 2) (AID 743346). To be noted: P. falciparum Dd2 in erythrocytes, SYBR Green DNA, 72 h; at 28.5 µM (top of the series) unless noted. In short, it runs like this: as §1
Assay [4] can be described thus: qHTS profiling of the MIPE4 collection as inhibitors of Plasmodium falciparum (HB3) proliferation (AID 743347).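 Note: plate controls were DMSO vehicle wells for no effect and artemisinin wells for full effect.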 The following applies: P. falciparum HB3 in erythrocytes, SYBR Green DNA, 72 h; at 28.5 µM (top of the series) unless noted. In outline: as §1
A short description of assay [5]: High-throughput drug toxicity screening in the BPDCN cell line Gen2.2 (AID 1224824).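 Note: cells exposed to compounds for 48 h before reading.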 To be noted: Gen2.2 BPDCN cells; at 45.8 µM (top of the series) unless noted. In outline:
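CellTiter-Glo luminescence after 48 h compound exposure of Gen2.2 cells; percent activity set with DMSO as 100% and bortezomib (9.2 uM final) as 0%. Cells seeded at 500 per well, RPMI + 10% FBS, 37 °C.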

A short description of assay [6]: qHTS profiling of the MIPE4 collection as inhibitors of Plasmodium falciparum (DD2) proliferation (AID 743345). The following applies: P. falciparum Dd2 in erythrocytes, SYBR Green DNA, 72 h; at 28.5 µM (top of the series) unless noted. In short, it runs like this:
as §1

The nature of assay [7]: qHTS assay for cell viability of the p53RE-bla HCT-116 cell line (AID 743292; active = well fitted curve in the direction sought with a large enough effect; an effect the other way counts as inactive or inconclusive; note: % is set by controls: 0 for no effect and ±100 for the full control effect; nearly all actives have a fitted effect of over 55% in size). In outline: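 Readout: CellTiter-Glo luminescence after 30 min RT. Treatment: compounds in DMSO, 16 h, 37 C. Cells: CellSensor p53RE-bla HCT-116, 4,000/well, preincubated 5 h.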

Values joined by “and” are separate entries in the source; they are usually repeats but may differ in a detail not shown here. Equal entries are not always repeated. Inconclusive results are not listed. Active and inactive are the calls of the source. Unless noted, the rule behind the calls is not given here.

As to `CCC1=C(C)CN(C(=O)NCCc2ccc(S(=O)(=O)NC(=O)NC3CCC(C)CC3)cc2)C1=O` (stereo not given), in assay [1], the max response is 36.8% (inactive). For the same compound, in assay [2], the parasite growth, % of DMSO control was determined as 98.4%. In addition, the parasite growth, % of control (lower = inhibition) in assay [3] was 85.1%. Also, in assay [4], the growth, % of control turned out to be 99.4%. The cell viability, % of control (lower = more cytotoxic) in assay [5] came to 114%.
Taken in the same sequence, the figures for `Oc1ccc(OCc2ccccc2)cc1` were 3.93% (inactive), 89.5%, 83.5%, 89.5% and 226%.
On to `CN(C)CCc1c[nH]c2ccc(Cn3cncn3)cc12`, for which the max response in assay [1] is -0.403% (inactive). For the same compound, the parasite growth, % of DMSO control in assay [2] turned out to be 89.2%. Moreover, in assay [6], the parasite growth remaining, % of DMSO control (lower = more inhibition) stood at 102%. The parasite growth, % of control (lower = inhibition) in assay [3] is 62.6%. Further, the growth, % of control in assay [4] worked out at 99.9%. In addition, the cell viability, % of control (lower = more cytotoxic) in assay [5] turned out to be 102%.
In the case of `CC(=O)N1CCN(c2ccc(OC[C@H]3CO[C@](Cn4ccnc4)(c4ccc(Cl)cc4Cl)O3)cc2)CC1`, the Potency entry in assay [7] is “inactive”. In assay [2], this compound returned a parasite growth, % of DMSO control of 10.3%. Moreover, the growth, % of control in assay [4] is 6.71%. For the same compound, the cell viability, % of control (lower = more cytotoxic) in assay [5] worked out at 64.7%.
Compound `CN(C)C(=O)[C@H](O)[C@H](Cc1ccccc1)NC(=O)c1cc2cc(Cl)ccc2[nH]1` yielded a parasite growth, % of DMSO control in assay [2] of 6.18%. For the same compound, the parasite growth remaining, % of DMSO control (lower = more inhibition) in assay [6] came out at 54.1%. Also, the parasite growth, % of control (lower = inhibition) in assay [3] amounted to 13.9%. For the same compound, the growth, % of control in assay [4] came out at 2.28%. Moreover, the cell viability, % of control (lower = more cytotoxic) in assay [5] turned out to be 238%.
In the case of `O=C(O)CCNC(=O)c1ccc(N=Nc2ccc(O)c(C(=O)O)c2)cc1`, the max response in assay [1] is 7.5% (inactive). Moreover, the parasite growth, % of DMSO control in assay [2] worked out at 57.4%. For the same compound, the parasite growth, % of control (lower = inhibition) in assay [3] is 88.5%. In assay [4], this compound displayed a growth, % of control of 73.4%. The cell viability, % of control (lower = more cytotoxic) in assay [5] was found to be 171%.
For `O=C(CS(=O)Cc1ccco1)NCC=CCOc1cc(CN2CCCCC2)ccn1` (stereo not given), in assay [2], the parasite growth, % of DMSO control worked out at 78%. Moreover, the parasite growth remaining, % of DMSO control (lower = more inhibition) in assay [6] is 95.7%. For the same compound, the parasite growth, % of control (lower = inhibition) in assay [3] was 53.3%. Besides, the growth, % of control in assay [4] amounted to 86.8%. In addition, the cell viability, % of control (lower = more cytotoxic) in assay [5] is 120%.
As to `NC(=O)Cc1cccc(C(=O)c2ccccc2)c1N`, the max response in assay [1] is 5.12% (inactive). Also, the growth, % of control in assay [4] was 95.3%. For the same compound, in assay [5], the cell viability, % of control (lower = more cytotoxic) was found to be 108%.
Compound `O=Nc1c(-c2c(O)[nH]c3cc(Br)ccc23)[nH]c2ccccc12` showed a parasite growth, % of DMSO control in assay [2] of 2.9%. Further, the parasite growth, % of control (lower = inhibition) in assay [3] was determined as 3.69%. The compound further showed a growth, % of control in assay [4] of 1.37%. Further, in assay [5], the cell viability, % of control (lower = more cytotoxic) stood at 1.04%.
Consider `c1cnc2cc3c(cc2n1)C1CNCC3C1`, for which, in assay [1], the max response is -11.9% (inactive). Besides, in assay [2], the parasite growth, % of DMSO control worked out at 94.7%. The parasite growth, % of control (lower = inhibition) in assay [3] was 52.2%. Besides, in assay [4], the growth, % of control stood at 68.4%. Also, the cell viability, % of control (lower = more cytotoxic) in assay [5] was determined as 95.8%.
On to `O=P(O)(O)C(O)(Cn1ccnc1)P(=O)(O)O`, for which the max response in assay [1] is 13.2% (inactive). In addition, the parasite growth, % of DMSO control in assay [2] is 103% [at 9.64 µM]. For the same compound, the parasite growth, % of control (lower = inhibition) in assay [3] was determined as 94.2% [at 9.64 µM]. Moreover, the cell viability, % of control (lower = more cytotoxic) in assay [5] amounted to 109% [at 23.2 µM].
In the case of `O=C1NC(=O)C(c2ccccc2[N+](=O)[O-])=C1Nc1ccc(O)c(Cl)c1`, the parasite growth, % of DMSO control in assay [2] was found to be 68.6%. In addition, the parasite growth remaining, % of DMSO control (lower = more inhibition) in assay [6] worked out at 87.1%. In assay [3], the parasite growth, % of control (lower = inhibition) came to 106%. This compound gave a growth, % of control in assay [4] of 125%. Also, the cell viability, % of control (lower = more cytotoxic) in assay [5] came out at 124%.
The corresponding values for `CC(=O)O[C@H]1C(=O)[C@@]2(C)C([C@H](OC(=O)c3ccccc3)[C@]3(O)C[C@H](OC(=O)[C@H](O)[C@@H](NC(=O)c4ccccc4)c4ccccc4)C(C)=C1C3(C)C)[C@]1(OC(C)=O)CO[C@@H]1C[C@@H]2O` (stereo not given in full) are 5.85%, 14.4%, 11.8%, 4.22% and 17%.
Consider `C[C@H](Cn1cnc2c(N)ncnc21)OCP(=O)(O)O`, for which the parasite growth, % of DMSO control in assay [2] stood at 171%. The parasite growth, % of control (lower = inhibition) in assay [3] worked out at 107%. Further, in assay [4], the growth, % of control came out at 612%. For the same compound, the cell viability, % of control (lower = more cytotoxic) in assay [5] was determined as 168%.
Turning to `O=C(O)c1cccnc1Nc1cccc(C(F)(F)F)c1`, in assay [1], the max response is -9.57% (inactive) and 27.4% (inactive). Also, in assay [2], the parasite growth, % of DMSO control worked out at 83.9%. The parasite growth, % of control (lower = inhibition) in assay [3] is 77.4%. In assay [4], this compound displayed a growth, % of control of 74%. Moreover, the cell viability, % of control (lower = more cytotoxic) in assay [5] was 122%.
